# The sample as a whole holds a higher share of hits than the screen did.
# Methyltransferases: Primary Screen for Target Class Profiling of Small Molecule Inhibitors of Methyltransferases; calls only at 40 µM; 3.9% of 25,000 active; AID 1745853, 2022; purified enzyme, MTase-Glo SAH luminescence; active compounds read low; call rule not given here
#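 Each enzyme was reacted with SAM and its substrate, with compounds tested once at 40 uM; SAH formed was read by MTase-Glo luminescence.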
# Starred values were filed as active, the others as inactive; i = inactive; + = active, no number. % is scaled to controls: 0 for no effect and ±100 for the full control effect.
SMILES,Methyltransferases
CCCN1C(=O)c2c(C(=O)NCc3ccccc3OC)ncn2CC1(C)C(=O)NCCC(C)C (centres undefined),i
COc1ccc2cc3n(c2c1)CC(C)(C(=O)NC1CCCCC1)N(CCCN1CCOCC1)C3=O (centres undefined),i
CCCn1c(=O)c2ccc(C(=O)NC(C)CC)cc2n2c(=O)n(Cc3ccccc3Cl)nc12 (centres undefined),i
COc1cc2c(cc1O)CC[C@H]1[C@@H]2CC[C@]2(C)[C@H](O)CC[C@@H]12,+
CC1CCN(S(=O)(=O)c2nn(C)cc2C(=O)NCCc2cccs2)CC1,i
COc1cccc(C(=O)NC2CCN(c3cc(-c4cccs4)[nH]n3)CC2)c1OC,i
COc1ccc(NS(=O)(=O)c2ccc3c(c2)n(C)c(=O)n3C)cc1OC,i
O=C(CCc1nnc2n(Cc3ccccc3Cl)c(=O)c3ccccc3n12)N1CCN(Cc2ccccc2)CC1,i
Cc1cccc(CNC(=O)C2(C)Cn3cnc(C(=O)N4CCOCC4)c3C(=O)N2C2CC2)c1 (centres undefined),i
Cc1ccc(CCN2C(=O)CSc3c(c4ccccc4n3C)C2C(=O)NCCCOC(C)C)cc1 (centres undefined),i
CCn1c(=O)n(CC)c2cc(S(=O)(=O)Nc3cccc(OC)c3)ccc21,i
Cc1ccc(N2C(=O)c3cc(-c4ccco4)nn3CC2(C)C(=O)NC2CCCCCC2)cc1Cl (centres undefined),i
O=C(/C=C/c1ccccc1)OCC1=CC[C@@H]2C(C(=O)O)=CO[C@@H](O[C@@H]3O[C@H](CO)[C@@H](O)[C@H](O)[C@H]3O)[C@H]12,i
Cc1cnc(CCNC(=O)c2ccc(C#N)cc2)n1C1CC1,i
Cn1c(CNc2ccc(C(=N)N)cc2)nc2cc(C(=O)N(CCC(=O)O)c3ccccn3)ccc21,+
CCc1ccc(CN2C(=O)c3cc4ccccc4n3CC2(C)C(=O)NCc2ccccc2OC)cc1 (centres undefined),i
Cc1c(Cl)cccc1NC(=O)N1CCn2c(C)ccc2C1C(C)C (centres undefined),i
COCCN1C(=O)c2ccc(-c3ccco3)n2CC1(C)C(=O)NC1CCCCCCC1 (centres undefined),i
CC1CCN(S(=O)(=O)c2ccc3c(c2)oc(=O)n3CC(=O)N2CCN(Cc3ccccc3)CC2)CC1,i
CC(C)Cn1c(=O)c2ccccc2n2c(=O)n(CC(=O)NCc3ccc(Cl)cc3)nc12,i
Cc1ccc(C)c(C(=O)CSc2nnc3n(C)c(=O)c4ccc(C(=O)NC5CCCCC5)cc4n23)c1,i
COc1cccc(CNC(=O)c2ccc3c(=O)nc4c(-c5ccc(C)cc5)n[nH]n4c3c2)c1,i
CCOC(=O)c1cc2n(n1)CC(C)(C(=O)NCCC(C)C)N(c1ccc(F)cc1C)C2=O (centres undefined),i
CCN1C(=O)c2c(C(=O)NCc3ccccc3Cl)ncn2CC1(C)C(=O)NC1CCCC1 (centres undefined),i
NC[C@@](O)(c1ccc(Cl)cc1)c1ccc(-c2cn[nH]c2)cc1,+
SMILES,Methyltransferases
COC(=O)c1ccc2c(=O)[nH]c3c(C(=O)NCc4ccc5c(c4)OCO5)sc(=S)n3c2c1,i
CC1CC(=O)C2=C(O1)OC1(C)CCC3C(C)(C)C4OC4C(=O)C3(C)C1C2 (centres undefined),+
CCCn1c(=O)c2ccc(Cl)cc2n2c(SCC(=O)Nc3ccccc3F)nnc12,i
OCC1OC(Oc2cc(O)cc(/C=C/c3ccc(OC4OC(CO)C(O)C(O)C4O)cc3O)c2)C(O)C(O)C1O (centres undefined),i
CCCn1c(=O)c2ccc(C(=O)NCC(C)C)cc2n2c(=O)n(Cc3ccccc3Cl)nc12,i
CCCn1c(=O)c2ccc(C(=O)NCC(C)C)cc2n2c(=O)n(CC(=O)c3cc(C)ccc3C)nc12,i
CCCn1c(=O)c2ccc(C(=O)NC(C)CC)cc2n2c(=O)n(Cc3c(F)cccc3Cl)nc12 (centres undefined),i
O=C(O[C@@H]1O[C@H](CO)[C@@H](O)[C@H](O)[C@H]1O)c1c(O)cc(O)cc1/C=C/c1ccccc1,+
CN1C(=O)c2cc(C(=O)NCCN3CCOCC3)nn2CC1(C)C(=O)NC1CCCCCC1 (centres undefined),i
C=C(C)C(=O)OC1CC2(C)OC(=CC2=O)C(=C)CC2OC(=O)C(COC)C12 (centres undefined),+
CC1(C(=O)NC2CCCCCC2)Cn2nc(C3CC3)cc2C(=O)N1Cc1ccc2c(c1)OCO2 (centres undefined),i
CCOc1ccc(CCNC(=O)Cn2ccc3cc(S(=O)(=O)N4CCC(C)CC4)ccc32)cc1,i
CCc1cccc(CC)c1NC(=O)c1nn(C)c2c1CCc1cnc(Nc3ccc(C(=O)NC4CCN(C)CC4)cc3OC(F)(F)F)nc1-2,i
N=C(N)SCCN,+
O=C(c1ccccc1F)N1CCn2ncc(C(=O)N3CCOCC3)c2C1,i
COc1cccc(CNC(=O)c2cc3n(n2)CC(C)(C(=O)NCc2ccccc2)N(C)C3=O)c1 (centres undefined),i
N#Cc1cnc2cnc(NCc3cccnc3)cc2c1Nc1ccc(F)c(Cl)c1,+

# Source: PubChem BioAssay (National Center for Advancing Translational Sciences (NCATS))
